Drawing on PubChem BioAssay, this text covers inhibition for 39 molecules.

Activity calls are given as the source filed them. How the calls were made is not given here.

The nature of this experiment: inhibition of Brca1/Bard1 split-luciferase complementation, confirmation, counter-screen for Mdm2/MdmX interaction inhibitor project, luminescence, single concentration (AID 504668). The note with it: Brca1/Bard1 bimolecular luciferase complementation counterscreen, at 8 µM, active compounds read high. On the technique in general: A counterscreen serves to expose hits that act by an unwanted route or on another target.
The term inhibition denotes how much of the control response was suppressed. `Cc1ccc(S(=O)(=O)c2nc(S(=O)(=O)c3ccccc3)sc2N2CCN(C)CC2)cc1`: the inhibition is 23.7% (active). The result for `CCOC(=O)C1=C(C)n2c(s/c(=C/c3cccc([N+](=O)[O-])c3)c2=O)=NC1c1ccc(O)c(OC)c1` (centres undefined) reads 26.4% (active); that for `Cc1ccc(O)c(/C=N/NC(=O)Cc2ccc(Cl)cc2)c1`, 33.6% (active). In the case of `O=C(Nc1nc(-c2ccccn2)cs1)c1cccc(-n2cnnn2)c1`, the inhibition was 26.2% (active). The result for `O=C(NC1CCCc2c1cnn2-c1ccccc1F)c1ccccn1` (centres undefined) reads 28.6% (active). In the case of `CC1=Nc2cc(C(=O)N3CCCC3)ccc2Sc2c(C)ccc(C)c21`, the inhibition is 23.1% (active).

For the molecule `O=S(=O)(CCSc1nc2ccccc2o1)c1nc2ccccc2s1`, the inhibition was 35.6% (active).

As to `O=C(N/N=C(\Cc1ncc[nH]1)c1ccccc1)c1ccccc1`, the inhibition is 24.8% (active). The result for `COc1ccc(N/N=C/c2c(C(=O)O)ccc3ccccc23)cc1` reads 24.1% (active); that for `O=C(Nc1ccccc1)c1ccccc1NS(=O)(=O)c1ccc(Cl)s1`, 27.7% (active); that for `O=C(N/N=C(\Cc1ncc[nH]1)c1ccccc1)c1ccncc1`, 30.3% (active). The result for `COc1ccccc1-c1cc(C(F)(F)F)nc(S(=O)(=O)CCCC(=O)NC(C)C)n1` reads 31.4% (active). The result for `CCOC(=O)CSC1=NC(=O)/C(=C/c2ccc(OC)cc2)S1` reads 32.1% (active); that for `CCCCNc1c(-c2ccc(OC)c(SC3CCCCC3)c2)nc2ccc(C)cn12`, 28.6% (active).

Consider `O=C(Nc1nc(-c2ccccc2)cs1)c1ccccc1NS(=O)(=O)c1ccc(F)cc1`, for which the inhibition was 25.5% (active). As for `COc1ccc(O)c(/C=N/NC(=O)c2ccc(OCc3cccc(Br)c3)cc2)c1`, the inhibition was 32.8% (active).

With `COc1cc(/C=C2\SC(=Nc3ccc(O)cc3)NC2=O)cc(OC)c1OC`, the inhibition is 28.2% (active). The result for `Oc1ccc2ccccc2c1N=Nc1ccccn1` reads 28% (active); that for `CCCC(=O)NC(c1ccco1)c1cc(Cl)c2cccnc2c1O` (centres undefined), 23.3% (active); that for `Cc1ccc(C(C)C)cc1OCC(=O)Nc1nnc(C2CC2)s1`, 33.4% (active). `O=c1nc(Nc2ccc(OCc3ccccc3)cc2)sc2ncccc12`: the inhibition is 23.4% (active). For the molecule `COc1cc2c(O)c3c(c(-c4ccc5c(c4)OCO5)c2cc1OC)C(=O)OC3`, the inhibition is 26.1% (active). The result for `C#CCOCCOCCOCCNc1nc(N2CCN(C(=O)CCCCCCCCCCNC(=O)Cn3cc(C[C@@H](C)O)nn3)CC2)nc(N2CCN(C(=O)CCCCCCCCCCNC(=O)[C@@H]([C@H](C)CC)n3cc(CCCCCN)nn3)CC2)n1` reads 27.2% (active); that for `CS(=O)(=O)Nc1ccccc1C(=O)Nc1cc(Cl)cc(Cl)c1`, 28.3% (active); that for `Cc1ccc(CNC(=O)c2ccc3c(=O)c(O)c(-c4ccc(C)cc4)[nH]c3c2)cc1`, 29% (active).

On to `O=C(Nc1ccc(-c2nc3ccccc3[nH]2)cc1)c1ccc2c(c1)OCO2`, for which the inhibition is 28.7% (active).

As for `C=CCc1cccc(/C=N/NC(=O)CNc2ccccc2OC)c1O`, the inhibition was 28.3% (active). The result for `CC(C)c1cc(C(=O)NC2CCCc3c2cnn3-c2ccccc2F)no1` (centres undefined) reads 29.3% (active); that for `COc1ccc(C(=O)Nc2nc3c(s2)CCCC3)cc1S(=O)(=O)N1CCCc2ccccc21`, 23.4% (active); that for `CC1=[N+](C)c2ccc3ccccc3c2C1(C)C`, 28.2% (active). The result for `CC1=NN(c2nc(-c3ccc(C)cc3)cs2)C(=O)C1N=Nc1ccccc1O` (centres undefined) reads 32.5% (active). The result for `COc1ccc([C@@H]2[C@@H]3C(=O)N(C(C)(C)C)C(=O)[C@@H]3[C@]3(Cc4ccc(Cl)cc4)C(=O)N(c4ccc(Br)cc4)C(=O)N23)cc1` reads 26.6% (active); that for `CCOc1ccc(N=Nc2ccc(O)c3ncccc23)cc1`, 23.3% (active); that for `O=C(N/N=C\c1c(O)ccc2ccccc12)c1ccc(O)cc1`, 31.7% (active). As for `O=c1c2ccccc2nc(N/N=C/c2c(O)ccc3ccccc23)n1O`, the inhibition was 35.9% (active). The result for `CCCOCc1ccc(O)c2ncccc12` reads 27.6% (active). Regarding `O=[N+]([O-])c1cc(-c2nc(-c3ccncc3)no2)ccc1Cl`, the inhibition is 23.3% (active).

For the molecule `CN(Cc1ccccc1)C(=O)c1ccc(NC(=O)C2CCN(C(=O)OC(C)(C)C)CC2)cc1`, the inhibition is 31.6% (active). `CC[C@]1(C(=O)OC)[C@H]2C(=O)N(Cc3ccccc3)C(=O)[C@H]2[C@H]2CN=C(SCc3ccccc3)N21`: the inhibition was 35.8% (active).
